From PubChem BioAssay
The list is not random: actives were taken first. Their share in the collection is about 8.5%.
NPSR antag: qHTS Assay for Antagonists of the Neuropeptide S Receptor: cAMP Signal Transduction; hit rate 1% among 220,000; Potency, µM (series often up to 38.3 µM), actives largely listed as inhibitors; Q6W5P4; CHO-NPSR cells, cAMP TR-FRET, antagonist mode; AID 1461, 2008; active = well fitted curve in the direction sought with a large enough effect; inconclusive = small, poorly fitted or top-dose-only effect, or another doubt; inactive = no such curve, though single readings can be large; an effect the other way counts as inactive or inconclusive; also: nearly all actives have a fitted effect of over 50% in size
GoLoco inh red: qHTS Assay for Inhibitors of RGS12 GoLoco Motif Activity (Red Fluorophore); hit rate 0.44% among 230,000; Guanine nucleotide-binding protein G(i) subunit alpha-1 (Homo sapiens), P63096; Potency, µM (series often up to 61.6 µM), most hits filed as inhibitors; AID 880, 2007; Gai1:RGS12 GoLoco peptide FP, rhodamine, 10 min; active = well fitted inhibition curve with a large enough effect, not every such curve was filed as active; inactive = no such curve, though single readings can be large or run the other way; also: nearly all actives have a fitted effect of over 30% in size
Target sequence (P63096 whole entry, looked up): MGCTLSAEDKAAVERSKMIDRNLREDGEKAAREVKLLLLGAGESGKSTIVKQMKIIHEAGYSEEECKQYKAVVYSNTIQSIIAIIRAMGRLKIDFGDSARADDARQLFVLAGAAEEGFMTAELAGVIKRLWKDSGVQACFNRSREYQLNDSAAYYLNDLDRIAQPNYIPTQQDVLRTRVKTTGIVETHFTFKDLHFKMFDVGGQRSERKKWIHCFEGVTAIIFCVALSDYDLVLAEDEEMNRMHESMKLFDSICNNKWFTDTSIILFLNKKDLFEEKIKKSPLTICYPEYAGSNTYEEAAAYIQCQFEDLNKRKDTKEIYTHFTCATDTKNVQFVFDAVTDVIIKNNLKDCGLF
JMJD2E inh: qHTS Assay for Inhibitors of Human Jumonji Domain Containing 2E (JMJD2E); Lysine-specific demethylase 4E (Homo sapiens), B2RXH2; JMJD2E catalytic domain, FDH-coupled NADH fluorescence (FDH is formaldehyde dehydrogenase); hit rate 1.6% among 230,000; Potency, µM (top dose mostly 57.1 µM), most hits filed as inhibitors; AID 2147, 2009; also: nearly all actives have a fitted effect of over 50% in size
Target sequence (B2RXH2 1-337 limits assumed): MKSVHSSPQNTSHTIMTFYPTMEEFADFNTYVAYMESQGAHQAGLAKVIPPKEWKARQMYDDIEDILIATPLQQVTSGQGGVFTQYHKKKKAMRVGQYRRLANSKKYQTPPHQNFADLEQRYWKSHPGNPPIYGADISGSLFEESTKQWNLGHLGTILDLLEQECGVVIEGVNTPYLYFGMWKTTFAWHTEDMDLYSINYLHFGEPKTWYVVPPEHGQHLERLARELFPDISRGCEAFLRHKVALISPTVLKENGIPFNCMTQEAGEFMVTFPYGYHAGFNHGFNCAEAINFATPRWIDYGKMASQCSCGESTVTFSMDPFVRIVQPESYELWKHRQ
Coupling enz: qHTS Assay for Inhibitors of Fructose-1,6-bisphosphate Aldolase from Giardia Lamblia: Coupling assay counterscreen; coupling enzyme system counterscreen, AmpLite Red fluorescence; AID 2472, 2010; hit rate 0.67% among 290,000; activity change, negative = inhibition, % at 58.2 µM, hits read low; in the data active = activity change below about -30%
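Fluorescence at 525 nm excitation and 598 nm emission measured inhibition of the coupled detection system without aldolase. Compounds (at 57.5 uM final) were preincubated 10 min at room temperature with coupling enzyme reagent before a 20 min substrate/AmpLite Red step.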
ALDH1A1 block: qHTS Assay for Inhibitors of Aldehyde Dehydrogenase 1 (ALDH1A1). Potency, µM (highest dose often 75.3 µM), most hits filed as inhibitors. hit rate 7.3% among 220,000. AID 1030, 2008. Aldehyde dehydrogenase 1A1 (Homo sapiens), P00352. Purified ALDH1A1, NADH fluorescence, propionaldehyde substrate
Sfp PPTase inh: qHTS Assay for Inhibitors of Bacillus subtilis Sfp phosphopantetheinyl transferase (PPTase); 4'-phosphopantetheinyl transferase ffp (Bacillus subtilis), Q9F4F7; Biochemical Sfp PPTase activity, qHTS; Potency, µM, most hits filed as inhibitors; hit rate 3.5% among 310,000; AID 1490, 2009; active = well fitted curve in the direction sought with a large enough effect; inconclusive = small, poorly fitted or top-dose-only effect, or another doubt; inactive = no such curve, though single readings can be large; an effect the other way counts as inactive or inconclusive;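 also: the enzyme is Sfp with the accession as filed and its product quenches rhodamine fluorescence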
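Compounds were incubated with enzyme (final 15 nM) for 15 min at room temperature before substrate addition started the reaction. Fluorescence at 525 nm excitation, 598 nm emission was recorded immediately and after 30 minutes.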
Of the large screens only hits and unclear results are named; the others gave an inactive call; ! = not confirmed by another sample. Unless noted, calls follow the shape of the dose curve; as a rule, active = well fitted inhibition curve with a large enough effect (not every such curve was filed as active); inconclusive = small, poorly fitted or top-dose-only effect, or another doubt; inactive = no such curve, though single readings can be large or run the other way.

CCC(C)c1ccc(N2C(=O)NC(=O)/C(=C/c3cccn3CCOc3ccc(C)cc3)C2=O)cc1 (stereo unspecified)	NPSR antag inconclusive
CC(C)[C@]1(NC(=O)[C@@H]2C=C3c4cccc5[nH]cc(c45)C[C@H]3N(C)C2)O[C@@]2(O)C3CCCN3C(=O)[C@H](Cc3ccccc3)N2C1=O (stereo partly specified)	JMJD2E inh inconclusive, Coupling enz -31.8, ALDH1A1 block inconclusive (no result: NPSR antag)
O=C1NC(=O)N(Cc2ccccc2)C(=O)/C1=C\c1ccco1	ALDH1A1 block inconclusive
COc1ccc(CN2C(=O)NC(=O)/C(=C/c3cc(OC)c(OC)c(OC)c3)C2=O)cc1	Sfp PPTase inh 79µM (no result: ALDH1A1 block)
O=C(CNC(=O)c1cccs1)OCC(=O)c1ccc([N+](=O)[O-])cc1	ALDH1A1 block 0.316µM
CC(C)[N+](=O)[O-]	none (no result: NPSR antag, JMJD2E inh, Coupling enz, Sfp PPTase inh)
C[C@]12N[C@@H](Cc3ccccc31)c1ccccc12	none (no result: NPSR antag)
COCCCn1c(N)c(C(=O)NCc2ccco2)c2nc3ccccc3nc21	JMJD2E inh inconclusive, Coupling enz -35, Sfp PPTase inh 22µM (no result: ALDH1A1 block)
CCOc1ccc(N2C(=O)/C(=C/c3ccco3)C(=O)NC2=S)cc1	Sfp PPTase inh 35.5µM (no result: NPSR antag, GoLoco inh red, JMJD2E inh, ALDH1A1 block)
Cc1ccccc1N1C(=O)/C(=C/c2ccco2)C(=O)NC1=S	Sfp PPTase inh 20µM (no result: NPSR antag, GoLoco inh red, JMJD2E inh, ALDH1A1 block)
CS/C(N)=C(C#N)/C(C#N)=C(\N)SC	ALDH1A1 block 7.08µM, Sfp PPTase inh inconclusive (no result: NPSR antag, JMJD2E inh)
CCCC[C@@H](C)[C@@H](OC(=O)C[C@@H](CC(=O)O)C(=O)O)[C@H](C[C@@H](C)C[C@H](O)CCCC[C@@H](O)C[C@H](O)[C@H](C)N)OC(=O)C[C@H](CC(=O)O)C(=O)O	ALDH1A1 block inconclusive (no result: NPSR antag, JMJD2E inh, Coupling enz)
Cc1ccccc1N1C(=O)NC(=O)/C(=C\c2cc(Br)c(N3CCOCC3)o2)C1=O	NPSR antag 12.6µM, ALDH1A1 block inconclusive
Cc1ccc(C(=O)n2c(N)nc3ccccc32)cc1	JMJD2E inh 35.5µM
COCCNC(=O)c1c(NC(=O)c2ccco2)n(Cc2ccccc2)c2nc3ccccc3nc12	NPSR antag inconclusive, JMJD2E inh inconclusive, Coupling enz -33, ALDH1A1 block inconclusive, Sfp PPTase inh 22µM
CC1=CC(=O)NP(=O)(Oc2ccc3ccccc3c2)N1 (stereo unspecified)	GoLoco inh red 12.6µM, ALDH1A1 block inconclusive, Sfp PPTase inh 7.94µM
c1cncc(CNC2CCCC2)c1	JMJD2E inh 22µM, ALDH1A1 block inconclusive
CCc1ccccc1N1C(=O)/C(=C/c2ccc(N3CCN(C)CC3)o2)C(=O)NC1=S	ALDH1A1 block inconclusive
CCN1CCN(c2ccc(NC(C)=O)cc2Cl)CC1	none
CCC(C)NC(=O)c1c(N)n(CCCOC)c2nc3ccccc3nc12 (stereo unspecified)	NPSR antag inconclusive, JMJD2E inh inconclusive, Coupling enz -34, ALDH1A1 block inconclusive
CCN1C[C@@]2(COC)CC[C@H](O)[C@@]34[C@@H]2C[C@@H]([C@@H]13)[C@]1(O)C[C@@H](OC)C2C[C@H]4[C@H]1[C@H]2OC(C)=O	none (no result: NPSR antag)
CC(C)[C@@]1(NC(=O)[C@H]2CC3c4cccc5[nH]cc(c45)C[C@H]3N(C)C2)O[C@@]2(O)C3CCCN3C(=O)[C@@H](Cc3ccccc3)N2C1=O (stereo partly specified)	Sfp PPTase inh 79.4µM! (no result: NPSR antag, JMJD2E inh, Coupling enz)
Cc1ccccc1N1C(=O)NC(=O)/C(=C/c2ccc(N3CCOCC3)o2)C1=O	JMJD2E inh inconclusive, ALDH1A1 block inconclusive
COC(=O)[C@@H]1C[C@@]2(O)[C@@H](O)[C@@H](O)[C@@H](O)C[C@H]2N1Cc1cccnc1	none (no result: NPSR antag)
Cc1ccc(NC(=O)OC(C)CNC(=O)Oc2cccc(C)c2)cc1 (stereo unspecified)	ALDH1A1 block 20µM
CCC(=NCc1ccc2c(c1)OCO2)c1c(O)n(C2CCCCC2)c(=O)[nH]c1=O	NPSR antag inconclusive, ALDH1A1 block 13µM
CC[C@@]1(O)C(=O)OCc2c1cc1n(c2=O)-c2cc3ccccc3nc2C1	ALDH1A1 block inconclusive (no result: NPSR antag, JMJD2E inh)
Cn1c(O)c(C(=Nc2ccccc2)SCc2ccc(Cl)cc2)c(=O)n(C)c1=O	Sfp PPTase inh 44.7µM (no result: ALDH1A1 block)
CC(C)C1C(=O)N2CCC[C@H]2[C@]2(O)O[C@](NC(=O)[C@@H]3C=C4c5cccc6[nH]cc(c56)C[C@H]4N(C)C3)(C(C)C)C(=O)N12 (stereo partly specified)	ALDH1A1 block inconclusive, Sfp PPTase inh inconclusive (no result: NPSR antag, JMJD2E inh, Coupling enz)
Cc1cccc(N2C(=O)/C(=C/c3ccc(N4CCN(C)CC4)o3)C(=O)NC2=S)c1C	ALDH1A1 block 14.1µM, Sfp PPTase inh 63.1µM
O=C1NC(=O)C(=Cc2ccc(OCC(=O)N3CCOCC3)cc2)C(=O)N1	JMJD2E inh inconclusive, ALDH1A1 block 5.01µM, Sfp PPTase inh inconclusive
CC(C)C[C@H]1C(=O)N2CCCC2[C@]2(O)O[C@](NC(=O)[C@@H]3C=C4c5cccc6[nH]c(Br)c(c56)C[C@H]4N(C)C3)(C(C)C)C(=O)N12 (stereo partly specified)	NPSR antag 12.6µM, JMJD2E inh inconclusive, Sfp PPTase inh 44.7µM (no result: Coupling enz)
O=C(CCl)c1ccc(Cl)cc1Cl	ALDH1A1 block 0.16µM (no result: NPSR antag, JMJD2E inh, Coupling enz, Sfp PPTase inh)
Cn1cccc1/C=C1\C(=O)NC(=O)N(Cc2ccccc2)C1=O	none (no result: ALDH1A1 block)
CC(C)C1C(=O)O[C@@H]2CCN3CC=C(COC(=O)[C@](C)(O)[C@]1(C)O)[C@H]23 (stereo partly specified)	none (no result: NPSR antag, GoLoco inh red, JMJD2E inh, ALDH1A1 block)
N#CCc1ccccc1	none (no result: NPSR antag, JMJD2E inh, Coupling enz, Sfp PPTase inh)
Cn1c(O)c(C(=N)COc2ccccc2)c(=O)n(C)c1=O	none
COC[C@H]([C@@H](O)[C@@H](O)C(=O)NCC[C@@H](C)c1nc(/C=C/C[C@H]2OC3(C[C@H](O)[C@H]2C)OC([C@@H](C[C@@H](O)[C@@H](C)[C@@H](O)[C@@H](C)/C=C(C)/C(C)=C/C=C/C(C)=C\C#N)OC)[C@@H](OP(=O)(O)O)C3(C)C)co1)N(C)C (stereo partly specified)	none (no result: NPSR antag, JMJD2E inh)
NC(=NCCc1ccc(I)cc1)SCCCc1cnc[nH]1	none (no result: NPSR antag)
Cc1ccc2c(c1)C1CN(C)CCC1N2C(=O)c1cccs1 (stereo unspecified)	none (no result: ALDH1A1 block)
C1=C(c2c[nH]c3ccccc23)CCNC1	JMJD2E inh 25µM, ALDH1A1 block inconclusive (no result: GoLoco inh red)
COP(=O)(OC)O/C(=C\Cl)c1cc(Cl)c(Cl)cc1Cl	ALDH1A1 block inconclusive (no result: NPSR antag, JMJD2E inh, Coupling enz, Sfp PPTase inh)
OCC(O)Cc1ccc2c(c1)OCO2 (stereo unspecified)	none (no result: NPSR antag)
